FXIIa inh mix – blocks human factor XIIa in pooled compound mixtures. P00748. purified FXIIa, fluorogenic substrate. inhibition, % at 5 µM. 0.2% of 62,000 active
BAP1 inh – blocks human BAP1 ubiquitin-AMC hydrolysis; 0.48% of 72,000 active; recombinant BAP1, Ub-AMC hydrolysis fluorescence kinetic; stronger effect = lower value; calls only at 20 µM;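 active = activity remaining at or below 50% of control, provided the compound also passes the data quality filters; inactive = the rest, including low values that fail the filters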
Target sequence (Q92560 whole entry, looked up): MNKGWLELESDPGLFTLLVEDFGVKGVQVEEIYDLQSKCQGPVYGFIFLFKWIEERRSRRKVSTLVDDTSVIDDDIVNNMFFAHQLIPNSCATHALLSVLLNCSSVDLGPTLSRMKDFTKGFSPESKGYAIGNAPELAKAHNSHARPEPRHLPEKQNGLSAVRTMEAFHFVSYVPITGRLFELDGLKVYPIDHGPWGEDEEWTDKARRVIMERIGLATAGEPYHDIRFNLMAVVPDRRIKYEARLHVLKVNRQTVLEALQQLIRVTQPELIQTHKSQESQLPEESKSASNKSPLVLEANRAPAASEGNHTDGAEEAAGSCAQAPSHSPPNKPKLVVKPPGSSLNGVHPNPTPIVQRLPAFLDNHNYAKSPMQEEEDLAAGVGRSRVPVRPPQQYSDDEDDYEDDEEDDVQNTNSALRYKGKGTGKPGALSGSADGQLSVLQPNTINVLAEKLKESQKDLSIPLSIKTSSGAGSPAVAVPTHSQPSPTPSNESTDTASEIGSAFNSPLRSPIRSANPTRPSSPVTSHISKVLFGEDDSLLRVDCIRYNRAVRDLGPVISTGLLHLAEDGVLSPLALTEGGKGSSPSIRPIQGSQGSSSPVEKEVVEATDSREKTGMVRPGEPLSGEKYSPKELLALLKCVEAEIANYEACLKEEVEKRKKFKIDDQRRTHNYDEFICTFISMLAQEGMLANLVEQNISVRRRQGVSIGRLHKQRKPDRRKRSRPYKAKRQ
HePTP inhibitor – inhibitors of human HePTP phosphatase. P35236. recombinant HePTP phosphatase activity, OD absorbance. inhibition, % at 20 µM. 0.64% of 110,000 active. AID 521; in the data active = inhibition above about 50%
C1s block – blocks human complement C1s protease activity | P09871 | purified C1s, fluorogenic AMC substrate, pooled mixtures | mean inhibition % of two 10-compound mixtures (stronger effect = higher value), % at 5 µM (by protocol) | 0.16% of 62,000 active | AID 538;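 active = inhibition above 20% in each of the two 10-compound mixture wells holding the compound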
Cathepsin G inh – inhibitors of human cathepsin G. 0.2% of 62,000 active. purified enzyme, AMC-tetrapeptide fluorescence, pooled mixtures. inhibition, % at 5 µM (by protocol). P08311;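 active = inhibition above 20% in each of the two mixture wells holding the compound; inactive = inhibition of 20% or less in either well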
FXIa inh mix – inhibitors of human coagulation factor XIa, pooled mixtures; P03951; purified FXIa, fluorogenic substrate; inhibition, % at 5 µM; 0.19% of 62,000 active; AID 680;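 note: each value is inhibition by a whole ten-compound pool holding the compound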
Each line names hits and unclear results; the compound was inactive in the other large screens; ! = not confirmed by another sample. The list is not random: actives were taken first. Their share in the collection is about 1.1%. Cut-off read from the data, not from the text of the source, unless noted: active = inhibition above about 20% (passing the limit was not always enough); inactive = the rest.

O=C(O)CNC(=O)/C(=C\c1cccnc1)NC(=O)c1ccccc1	none (no result: FXIIa inh mix, BAP1 inh, C1s block, Cathepsin G inh, FXIa inh mix)
CCSc1nnc2n(-c3ccc(C)cc3)c(=O)c3c4c(sc3n12)CCCC4	none (no result: FXIIa inh mix, BAP1 inh, C1s block, Cathepsin G inh, FXIa inh mix)
O=C(c1csc2c1CCCC2)n1cccn1	C1s block 52, Cathepsin G inh 48, FXIa inh mix 45 (no result: BAP1 inh)
Cc1cnc(C(=O)Nc2ccccc2-c2ccc(C)o2)cn1	Cathepsin G inh 28
COC(=O)CSc1nnc(CNC(=O)Cc2ccccc2)n1C	FXIa inh mix 26
COc1ccc(CCNC(=O)Cn2nnc(-c3ccc(N4CCOCC4)cc3)n2)cc1OC	none
CC(C)=CCC/C(C)=C/CC/C(C)=C/CSc1ccccc1C(=O)O	BAP1 inh active (no result: FXIIa inh mix, HePTP inhibitor, C1s block, Cathepsin G inh, FXIa inh mix)
CCOC(=O)c1sc(=NC(=O)c2cccc(OC)c2)n(C)c1C	none
CCCCOC(=O)CCn1[nH]c(=O)c2ccccc2c1=O	none
O=C(CCn1[nH]c(=O)c2ccccc2c1=O)OC1CCCCC1	FXIa inh mix 21
N/C(=C/C(=O)c1ccc(Cl)cc1)C(F)(F)F	none (no result: FXIIa inh mix, BAP1 inh, C1s block, Cathepsin G inh, FXIa inh mix)
Cc1cccc(Nc2ncc3c(n2)CC(C)CC3=O)c1 (stereo not drawn)	none
COc1ccccc1N1C(=O)NC(=O)/C(=C\c2ccc(O)c(O)c2)C1=O	none (no result: FXIIa inh mix, BAP1 inh, C1s block, Cathepsin G inh, FXIa inh mix)
O=C(O)CCN1C(=O)/C(=C2\C(=O)N(Cc3ccccc3Cl)c3ccccc32)SC1=S	HePTP inhibitor 102 (no result: FXIIa inh mix, BAP1 inh, C1s block, Cathepsin G inh, FXIa inh mix)
O=C(O)c1ccc(CN2CCOCC2)cc1	none (no result: FXIIa inh mix, BAP1 inh, C1s block, Cathepsin G inh, FXIa inh mix)
O=[N+]([O-])c1ccc(N=Cc2cc(I)cc(I)c2O)c(O)c1	HePTP inhibitor 76 (no result: FXIIa inh mix, BAP1 inh, C1s block, Cathepsin G inh, FXIa inh mix)
Cc1ccc(C)n1Cc1ccc(C(=O)O)cc1	HePTP inhibitor 104! (no result: FXIIa inh mix, C1s block, Cathepsin G inh, FXIa inh mix)
CCNCCNC(=O)c1c(O)c2ccccc2n(CC)c1=O	none
CC(=O)c1c(C)nn(CC(O)Cn2c3c(c4cc(C)ccc42)CCCC3=O)c1C (stereo not drawn)	none
Cc1ccc(S(=O)(=O)CCc2nc3ccccc3o2)cc1C	none (no result: FXIIa inh mix, BAP1 inh, C1s block, Cathepsin G inh, FXIa inh mix)
CCC(=O)N1c2ccccc2NC2=C(C(=O)CC(c3ccco3)C2)C1c1ccc(N(CC)CC)cc1 (stereo not drawn)	none (no result: FXIIa inh mix, BAP1 inh, C1s block, Cathepsin G inh, FXIa inh mix)
O=C1NC(=Nc2cccnc2)S/C1=C\c1cccc(F)c1	HePTP inhibitor 66 (no result: FXIIa inh mix, BAP1 inh, C1s block, Cathepsin G inh, FXIa inh mix)
O=C(N/N=C\c1ccc([N+](=O)[O-])o1)c1nc(-c2ccccc2)cc(-c2ccccc2)n1	HePTP inhibitor 51 (no result: FXIIa inh mix, BAP1 inh, C1s block, Cathepsin G inh, FXIa inh mix)
CCCCCCCC/C=C\CCCCCCCC(=O)NCCc1ccc(O)c(O)c1	BAP1 inh active (no result: FXIIa inh mix, HePTP inhibitor, C1s block, Cathepsin G inh, FXIa inh mix)
O=C1NN(c2ccc(I)cc2)C(=O)/C1=C\c1ccccc1O	HePTP inhibitor 92 (no result: FXIIa inh mix, BAP1 inh, C1s block, Cathepsin G inh, FXIa inh mix)
O=C(O)c1ccc2c(c1)C(=O)N(c1ccc(-c3nc4cc(N5C(=O)c6ccc(C(=O)O)cc6C5=O)ccc4[nH]3)cc1)C2=O	HePTP inhibitor 101 (no result: FXIIa inh mix, BAP1 inh, C1s block, Cathepsin G inh, FXIa inh mix)
COC(=O)c1oc2ccc(Br)cc2c1NC(=O)c1ccccc1	none
CC1=C(/C=C/C(C)=C/C=C/C(C)=C\C(=O)O)C(C)(C)CCC1	none (no result: FXIIa inh mix, HePTP inhibitor, C1s block, Cathepsin G inh, FXIa inh mix)
COc1ccc(CC(=O)N/N=C(\C)CC(=O)Nc2ccccc2C)cc1OC	none (no result: FXIIa inh mix, BAP1 inh, C1s block, Cathepsin G inh, FXIa inh mix)
O=C(/C=C/c1ccc(Cl)cc1)Nc1ccc(NC(=O)c2ccccc2)cc1	none (no result: FXIIa inh mix, BAP1 inh, C1s block, Cathepsin G inh, FXIa inh mix)
CC1=C(/C=C/C(C)=C/C=C/C(C)=C/C(=O)Nc2ccc(O)cc2)C(C)(C)CCC1	BAP1 inh active (no result: FXIIa inh mix, HePTP inhibitor, C1s block, Cathepsin G inh, FXIa inh mix)
CCC(=O)Nc1nc(C)cc(SCC(=O)OC)n1	FXIa inh mix 21
O=C(CCCn1c(=S)[nH]c2cc3c(cc2c1=O)OCO3)N1CCN(c2ccccc2F)CC1	none
CCCOc1ccc(/C=N/NS(=O)(=O)c2ccc3ccccc3c2)cc1OC	HePTP inhibitor 103 (no result: FXIIa inh mix, BAP1 inh, C1s block, Cathepsin G inh, FXIa inh mix)
COc1ccc(C)cc1NC(=O)CSc1nnc(-c2ccccn2)n1Cc1ccco1	none (no result: BAP1 inh)
Cn1c(-c2ccccc2)cc(O)c(C(=N)c2ccccc2)c1=O	none (no result: FXIIa inh mix, BAP1 inh, C1s block, Cathepsin G inh, FXIa inh mix)
C=CCOc1ccc(/C=C/C(=O)c2ccc(C)cc2)cc1OC	none (no result: FXIIa inh mix, BAP1 inh, C1s block, Cathepsin G inh, FXIa inh mix)
CCn1c(=O)c2cc(C(=O)N3CCN(C(=O)c4ccco4)CC3)sc2c2ccccc21	BAP1 inh active
O=C(c1csc2c1CCCC2)N1CCN(c2ncccn2)CC1	none
CCOC(=O)CSc1nnc(CNC(=O)Cc2ccccc2)n1C	none
CCOC(=O)C1=C(O)/C(=C/c2ccc(C)cc2)SC1=Nc1ccc(C)cc1	HePTP inhibitor 54 (no result: FXIIa inh mix, BAP1 inh, C1s block, Cathepsin G inh, FXIa inh mix)
COc1ccccc1NC(=O)CSc1nnc(-c2ccccn2)n1Cc1ccco1	Cathepsin G inh 31, FXIa inh mix 50 (no result: BAP1 inh)
O=C1NN(c2ccc(I)cc2)C(=O)/C1=C\c1ccc(F)cc1	HePTP inhibitor 104 (no result: FXIIa inh mix, BAP1 inh, C1s block, Cathepsin G inh, FXIa inh mix)
CCOC(=O)N1CCC(N2C(=O)c3cc(C(=O)NC4CCCCC4)ccc3C2O)CC1 (stereo not drawn)	FXIa inh mix 25
C=CCOc1ccc2c(C)cc(=O)oc2c1I	HePTP inhibitor 104 (no result: FXIIa inh mix, BAP1 inh, C1s block, Cathepsin G inh, FXIa inh mix)
COC(=O)C1=C(C)N(C)C(C)=C(C(=O)OC)C1c1ccsc1	HePTP inhibitor 105!

Screens (PubChem BioAssay)
